Laboratory results taken from PubChem BioAssay AID1490 (National Center for Advancing Translational Sciences (NCATS), 2009).
Among all 310,000 compounds or so, about 11,000 (3.5%) were called active. About 4% were inconclusive and are not listed. Shown is part of a subset that was picked to be rich in actives. Values without a mark were called inactive. The call rests on the fitted dose curve; in most records, active means well fitted inhibition curve with a large enough effect; inconclusive means small, poorly fitted or top-dose-only effect, or another doubt; inactive means no such curve, though single readings can be large or run the other way.

Target: 4'-phosphopantetheinyl transferase ffp (Bacillus subtilis) (UniProt Q9F4F7)
Assay: qHTS Assay for Inhibitors of Bacillus subtilis Sfp phosphopantetheinyl transferase (PPTase);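 further: the enzyme is Sfp with the accession as filed and its product quenches rhodamine fluorescence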;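 on largest response in the series, negative = inhibition: 0% = enzyme reaction without inhibitor and -100% = no enzyme wells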
Details: Biochemical Sfp PPTase activity
Outline: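 Fluorescence-quenching assay: 15 nM Sfp-PPTase preincubated 15 min at room temperature with compound, then 5 uM rhodamine-CoA and 12.5 uM BHQ-2-labelled YbbR peptide added. Fluorescence (ex 525/em 598 nm) read at start and after 30 min; difference gives rate.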
Potency means the concentration at half of the fitted maximal effect.

| SMILES | largest response in the series, negative = inhibition [%] | Potency |
| --- | --- | --- |
| COc1ccc(OC)c([C@H](O)CNC(=O)CN)c1 | 4.71 |  |
| CC(C)c1ccc(NC(=S)NNc2ccc(Cl)c(C(=O)O)c2)cc1 | -24.2 |  |
| O=C(Nc1ccccc1C(=O)Nc1ccncc1)c1ccc([N+](=O)[O-])cc1 | 4.06 |  |
| Cc1ccc(C2C3=C(Nc4[nH]n(-c5ccccc5)c(=O)c42)c2ccccc2C3=O)cc1 (stereo unspecified) | -4.89 |  |
| C=CCSC1=C(C#N)C(c2cc(Br)c(O)c(OC)c2)CC(=O)N1 (stereo unspecified) |  | 25.1 µM (active) |
| O=C(COC(=O)C12CC3CC(CC(C3)C1)C2)NCc1ccco1 | -10.5 |  |
| c1ccc(-c2nc(NCc3ccco3)c3ccccc3n2)cc1 |  | 11.2 µM (active) |
| O=C(O)CC1=C(Nc2ccccc2)C(=O)N(c2ccccc2)C1c1ccc(Cl)cc1 (stereo unspecified) | 18.5 |  |
| COc1ccc(NC(=O)c2ccco2)cc1NC(=O)c1ccc(C#N)cc1F | 6.39 |  |
| C=CCSc1nc2c(c(=O)[nH]c(=O)n2C)n1Cc1ccccc1 | 9.86 |  |
| CCc1ccccc1NC(=O)CSc1nnc([C@@H](NC(=O)OC(C)(C)C)C(C)C)o1 | 0.218 |  |
| CCOc1ccccc1NC(=O)Cc1cccs1 | 13.9 |  |
| FC(F)(F)c1nnc2c3ccccc3c(Cl)nn12 | 10.4 |  |
| CCOC(=O)c1c(-c2ccc(-c3ccccc3)cc2)csc1NC(=O)CCC(=O)O | -8.3 |  |
| CCn1c(SCc2cccc(C(=O)O)c2)nnc1-c1ccc(Cl)cc1 | 1.11 |  |
| CCC1S/C(=N/N=C/c2ccco2)NC1=O (stereo unspecified) | 3.46 |  |
| O=C(Nc1nc(-c2ccncc2)cs1)C1COc2ccccc2O1 (stereo unspecified) |  | 8.91 µM (active) |
| CCCCCCCC/C=C\CCCCCCCC(=O)NCC(=O)O | 8.62 |  |
| CCOC(=O)c1ccccc1N1C(=O)C2Sc3[nH]c(=O)sc3C(/C=C/c3ccccc3)C2C1=O (stereo unspecified) |  | 12.6 µM (active) |
| COCCOC(=O)C1=C(C)NC(=O)NC1c1cc2c(cc1Br)OCO2 (stereo unspecified) | 10.6 |  |
| C=CCCN(C(Cc1ccccc1)C(=O)OC)S(=O)(=O)c1cc(Br)ccc1Br (stereo unspecified) | 7.63 |  |
| O=C(NCCCn1ccnc1)C1CCCN(S(=O)(=O)c2cc(Cl)ccc2Cl)C1 (stereo unspecified) | 16.2 |  |
| COc1ccc(-n2cc(-c3ccccc3)c3c(=S)nc[nH]c32)cc1 | 7.93 |  |

| SMILES | largest response in the series, negative = inhibition [%] | Potency |
| --- | --- | --- |
| O=C(Nc1ccccc1N1CCOCC1)c1ccc(OCc2cscn2)cc1 | -1.59 |  |
| CC(C)OC(=O)c1c(NC(=O)c2ccco2)sc2c1CCCC2 | 10.9 |  |
| O=C(NCCc1ccccc1)C(=O)NCC1OCCN1S(=O)(=O)c1cccs1 (stereo unspecified) | 15 |  |
| COc1ccccc1Cc1nc(-c2ccc(C)cc2)no1 | -1.19 |  |
| O=C(NCc1ccco1)C(c1ccncc1)N(C(=O)Cn1nnc2ccccc21)c1ccccc1 (stereo unspecified) | 18 |  |
| COC(=O)c1ccc(N2CCOCC2)c(NC(=O)c2ccc(Br)o2)c1 | 6.59 |  |
| COc1ccc(C=Nc2cccc3ncccc23)cc1 | -8.45 |  |
| O=C(CSc1nnc(-c2cccnc2)n1Cc1ccco1)c1ccc(Cl)c(Cl)c1 |  | 28.2 µM (active) |
| O=C(N/N=C\C1CC=CCC1)c1ccc(Br)o1 (stereo unspecified) | 5.57 |  |
| CCOC(=O)c1sc(NC(=O)c2sc(C)nc2C)nc1C | 11.7 |  |
| O=C(c1cccnc1)N1CCN(S(=O)(=O)c2cccs2)CC1 | 2.77 |  |
| Cc1ccc(Cn2c(C)nc3c(c2=O)c2nc4ccccc4nc2n3Cc2ccco2)cc1 | 18.1 |  |
| CCc1nnc(NC(=O)/C=C/c2ccc(C)o2)s1 | 1.89 |  |
| O=C(Nc1ncc([N+](=O)[O-])s1)C1COc2ccccc2O1 (stereo unspecified) | -25.4 |  |
| Cc1ccc(-c2csc(NC3OC(=O)c4ccccc43)n2)cc1 (stereo unspecified) | 7.08 |  |
| Cn1c(=O)[nH]c(=O)c2c1[nH]c(=S)n2Cc1ccccc1 |  | 44.7 µM (active) |
| CCOc1ccc2nc(C(=O)N3CCCC(C)C3)sc2c1 (stereo unspecified) |  | 25.1 µM (active) |
| O=C(NCc1cc(F)cc(C(F)(F)F)c1)C1CCC(=O)N(C2CCCC2)C1 (stereo unspecified) | 6.77 |  |
| Cc1nc([N+](=O)[O-])nn1C12CC3CC(CC(Br)(C3)C1)C2 |  | 15.8 µM (active) |
| O=C(NNC(=S)NCCCN1CCOCC1)c1ccncc1 |  | 28.2 µM (active) |
| COc1cc(/C=N/N2CCN(c3ccccc3)CC2)ccc1OC(C)=O | 16.9 |  |
| O=C(/C=C/c1cccc([N+](=O)[O-])c1)N1CCN(Cc2ccccc2)CC1 | 2.23 |  |
| C=CCNC(=O)c1ccccc1SCc1c(C)noc1C | -6.81 |  |
